Among the data in PubChem BioAssay (NCI) are growth values, retold here.

“And” between values parts separate entries of the source, which are not always exact repeats. Equal values may be shown once. Compounds without any hit were thinned out: in the full panel of roughly 83,000, 20% have a hit.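 A percent growth of 40 corresponds to 60% growth inhibition; 0 means no net growth; -100 means all cells died. Active threshold: below 10.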 The source made the active and inactive calls.

Test systems include HCT-15 colon; HT29 colon; SNB-75 CNS; SNB-19 CNS; U251 CNS; PC-3 prostate; SK-MEL-5 melanoma; UACC-62 melanoma; LOX IMVI melanoma; SK-MEL-28 melanoma.
What all share (assay): NCI-60 one-dose screen, 48 h (100 = growth as untreated, 0 = no growth, -100 = all killed)
Conditions in all cases: 10 µM unless noted

`COc1ccc2[nH]c(O)c(N=Nc3nc(-c4ccccc4)cs3)c2c1`: the growth is 24.9% (inactive) with HCT-15 colon; 50.5% (inactive) in the assay on HT29 colon; -1.94% (active) in the assay on SNB-75 CNS; 20% (inactive) in the assay on SNB-19 CNS; -31% (active) in the assay with U251 CNS; 16% (inactive) with PC-3 prostate. For the same compound, the growth in the assay on SK-MEL-5 melanoma is 68.8% (inactive); with UACC-62 melanoma, 30.8% (inactive); in the assay on LOX IMVI melanoma, 14.3% (inactive); with SK-MEL-28 melanoma it was 45% (inactive).

For `COc1ccc(NC(=O)Cn2c(/C=C/c3ccc([N+](=O)[O-])cc3)nc3ccccc3c2=O)cc1`, the growth is 73.7% (inactive) in the assay on HCT-15 colon; 85.5% (inactive) in the assay with HT29 colon; -32.7% (active) in the assay with SNB-75 CNS; 32.2% (inactive) in the assay on SNB-19 CNS; 32.2% (inactive) in the assay with U251 CNS; 89.7% (inactive) in the assay on PC-3 prostate. The growth in the assay on SK-MEL-5 melanoma was 52.6% (inactive); in the assay with UACC-62 melanoma, 73.2% (inactive); with LOX IMVI melanoma it was 61.5% (inactive); with SK-MEL-28 melanoma, 80.8% (inactive).

On to `CN(C)c1nc(NCCNS(=O)(=O)c2ccc(C(=O)/C=C/c3ccc(F)cc3)cc2)nc(N2CCOCC2)n1`, for which the growth in the assay with HCT-15 colon was -29.8% (active); in the assay on HT29 colon, -79.7% (active); in the assay with SNB-75 CNS, 58.5% (inactive); in the assay with SNB-19 CNS, 67.9% (inactive); in the assay on U251 CNS, -86.1% (active); with PC-3 prostate it was 49.2% (inactive). The growth in the assay on SK-MEL-5 melanoma was 66.1% (inactive); in the assay with UACC-62 melanoma, 55.2% (inactive); with LOX IMVI melanoma, -97.6% (active); in the assay with SK-MEL-28 melanoma, 97.2% (inactive).

Turning to `O=C(N/N=C/c1ccc(Cl)o1)c1[nH]c2ccc(Br)cc2c1-c1ccccc1`, the growth was -33.9% (active) in the assay with HCT-15 colon; -34.6% (active) in the assay on HT29 colon; -32.9% (active) with SNB-75 CNS; 9.24% (active) in the assay on SNB-19 CNS; -89.9% (active) in the assay with U251 CNS; 15.7% (inactive) in the assay on PC-3 prostate. In addition, the growth was -74.7% (active) in the assay with SK-MEL-5 melanoma, 3.42% (active) in the assay with UACC-62 melanoma, -58.2% (active) in the assay on LOX IMVI melanoma and 2.44% (active) with SK-MEL-28 melanoma.

For the compound `CN(C)c1nc(NCCNS(=O)(=O)c2ccc(C3=Nc4c(N)nc(N)nc4NC(c4ccc(Cl)cc4)C3)cc2)nc(N2CCOCC2)n1` (stereo not given), the growth was 61% (inactive) in the assay with HCT-15 colon; 30% (inactive) in the assay on HT29 colon; 57.9% (inactive) in the assay on SNB-75 CNS; 46.6% (inactive) with SNB-19 CNS; 49.5% (inactive) in the assay with U251 CNS; 26.4% (inactive) with PC-3 prostate. The growth in the assay on SK-MEL-5 melanoma was 20.1% (inactive); with UACC-62 melanoma, 66.6% (inactive); in the assay with LOX IMVI melanoma it was -2.54% (active); in the assay with SK-MEL-28 melanoma, 66.4% (inactive).

Regarding `Nc1cc(-c2c[nH]c3ccc(Br)cc23)nc2cc(-c3c[nH]c4ccccc34)nn12`, the growth in the assay on HCT-15 colon is -67% (active); in the assay on HT29 colon, -54.8% (active); with SNB-75 CNS, -11% (active); in the assay with SNB-19 CNS it was -77.6% (active); in the assay on U251 CNS, -83.3% (active); in the assay with PC-3 prostate, -21.1% (active). For the same compound, the growth is -96.4% (active) in the assay on SK-MEL-5 melanoma, -89.4% (active) with UACC-62 melanoma, -86.8% (active) in the assay on LOX IMVI melanoma and -98.5% (active) with SK-MEL-28 melanoma.

As to `COc1cc(CNC(=O)C[C@H](C)CCC=C(C)C)ccc1OCc1cn(-c2cccc(C(F)(F)F)c2)nn1`, the growth in the assay on HCT-15 colon is 56.8% (inactive); with HT29 colon, 96.6% (inactive); in the assay on SNB-75 CNS, 65.2% (inactive); in the assay on SNB-19 CNS, 97.2% (inactive); with U251 CNS, 51% (inactive); with PC-3 prostate, 82.5% (inactive). Moreover, the growth was 78.8% (inactive) in the assay on SK-MEL-5 melanoma, 72.1% (inactive) in the assay with UACC-62 melanoma, 80.7% (inactive) with LOX IMVI melanoma and 91.6% (inactive) in the assay with SK-MEL-28 melanoma.

As for `COc1ccc2[nH]c(=O)c(CSc3ccccc3Nc3nccc(-c4ccc(C(F)(F)F)cc4)n3)cc2c1`, the growth in the assay with HCT-15 colon is 12.9% (inactive); in the assay with HT29 colon, 4.71% (active); with SNB-75 CNS, -5.5% (active); in the assay with SNB-19 CNS, 33.7% (inactive); in the assay on U251 CNS it was 22.5% (inactive); in the assay on PC-3 prostate it was 3.44% (active). The growth in the assay with SK-MEL-5 melanoma was 48.8% (inactive); in the assay with UACC-62 melanoma, 47.9% (inactive); in the assay with LOX IMVI melanoma, 7.62% (active); with SK-MEL-28 melanoma it was 51.4% (inactive).

`CN1CCN(c2ccc3c4c(cccc24)C(=O)N(c2cccc(-c4nn(-c5ccccc5)cc4-c4nc5ccccc5s4)c2)C3=O)CC1`: the growth is 10.2% (inactive) with HCT-15 colon; 45.6% (inactive) with HT29 colon; 81.9% (inactive) with SNB-75 CNS; 82.9% (inactive) in the assay on SNB-19 CNS; 67.9% (inactive) in the assay with U251 CNS; 90.6% (inactive) in the assay on PC-3 prostate. Also, the growth in the assay on SK-MEL-5 melanoma was 90.3% (inactive); in the assay with UACC-62 melanoma it was 119% (inactive); with LOX IMVI melanoma, 96.6% (inactive); in the assay on SK-MEL-28 melanoma it was 51.6% (inactive).

Consider `O=C(CCl)Nc1ccc(C(=O)/C=C/c2cc3ccccc3nc2Cl)cc1`, for which the growth in the assay on HCT-15 colon was -85.4% (active) and 19.7% (inactive); in the assay on HT29 colon, 2.8% (active) and 65% (inactive); in the assay on SNB-75 CNS, 51.2% (inactive) and 68% (inactive); in the assay on SNB-19 CNS, -80% (active) and 46.6% (inactive); with U251 CNS, -83.8% (active) and 39.7% (inactive); with PC-3 prostate, 11.1% (inactive) and 56.4% (inactive). In addition, the growth in the assay on SK-MEL-5 melanoma was -78.4% (active) and 62.4% (inactive); in the assay on UACC-62 melanoma it was -33.3% (active) and 12.9% (inactive); with LOX IMVI melanoma it was -97.9% (active) and 3.63% (active); in the assay with SK-MEL-28 melanoma it was -69.5% (active) and 46.2% (inactive).

For `Cc1ccc(Cl)cc1NC(=O)N/C(N)=N/c1nc2ccccc2s1`, the growth was -22.4% (active) in the assay on HCT-15 colon; -69.5% (active) with HT29 colon; -4.17% (active) in the assay with SNB-75 CNS; 12.5% (inactive) in the assay with SNB-19 CNS; -43.8% (active) with U251 CNS; 2.99% (active) in the assay with PC-3 prostate. The growth is -56.9% (active) with SK-MEL-5 melanoma, -11.4% (active) in the assay on UACC-62 melanoma, -83.3% (active) in the assay with LOX IMVI melanoma and 19.6% (inactive) with SK-MEL-28 melanoma.

Turning to `COc1ccc(/C=C/c2nc3ccccc3n3c(-c4cccc([N+](=O)[O-])c4)nnc23)cc1`, the growth in the assay on HCT-15 colon was -80.7% (active); in the assay with HT29 colon it was -59.5% (active); in the assay on SNB-75 CNS, -2.16% (active); in the assay on SNB-19 CNS, 15% (inactive); in the assay with U251 CNS it was -64.5% (active); with PC-3 prostate, 5.23% (active). For the same compound, the growth with SK-MEL-5 melanoma is -95.4% (active); in the assay with UACC-62 melanoma, -83.1% (active); with LOX IMVI melanoma, -77.3% (active); in the assay with SK-MEL-28 melanoma, -47.1% (active).

Consider `CCOC(=O)/C(F)=C/C1CC1C(c1ccccc1)c1ccccc1` (stereo not given), for which the growth in the assay with HCT-15 colon was 67% (inactive); in the assay on HT29 colon, 80.6% (inactive); in the assay on SNB-75 CNS it was 90.4% (inactive); in the assay on SNB-19 CNS, 95.9% (inactive); with U251 CNS it was 109% (inactive); in the assay with PC-3 prostate, 78.8% (inactive). The growth was 88.9% (inactive) in the assay with SK-MEL-5 melanoma, 65.1% (inactive) with UACC-62 melanoma, 84.9% (inactive) in the assay with LOX IMVI melanoma and 103% (inactive) in the assay with SK-MEL-28 melanoma.
